# PubChem BioAssay (EPA / NIEHS)
# Active and inactive are the calls of the source. The calls were made as follows: active = hit-call score of the fitted dose curve at least 0.9, where 1 is the maximum; inactive = score below 0.9.
# How the values were obtained:
# [1] = read-out: Monokine induced gamma interferon (MIG), CXCL9 (gene 4283); assay: BSK_CASM3C_MIG: BioMAP Diversity Plus: CASM3C Assay for Monokine induced gamma interferon (MIG) Biomarker Activity (AID 2283048); details: primary human coronary artery smooth muscle cells; actives raise or lower the signal;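 also: MIG protein level measured by ELISA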
# [2] = read-out: serum amyloid A (SAA), SAA1 (gene 6288); assay: BSK_CASM3C_SAA: BioMAP Diversity Plus: CASM3C Assay for serum amyloid A (SAA) Biomarker Activity (AID 2283049); details: primary human coronary artery smooth muscle cells; actives raise or lower the signal;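 also: SAA protein level quantified by ELISA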
# [3] = BSK_CASM3C_SRB: Viability Assessment in the BioMAP Diversity Plus: CASM3C Assay (AID 2283050); details: primary human coronary artery smooth muscle cells;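 also: total protein by SRB staining as cytotoxicity measure in parallel cultures; cells exposed to compound for 24 h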
# [4] = read-out: Thrombomodulin, THBD (gene 7056); assay: BSK_CASM3C_Thrombomodulin: BioMAP Diversity Plus: CASM3C Assay for Thrombomodulin Biomarker Activity (AID 2283051); details: primary human coronary artery smooth muscle cells; actives raise or lower the signal;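 also: thrombomodulin protein level measured by ELISA 24 h after dosing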
# [5] = read-out: Tissue Factor, F3 (gene 2152); assay: BSK_CASM3C_TissueFactor: BioMAP Diversity Plus: CASM3C Assay for Tissue Factor Biomarker Activity (AID 2283052); details: primary human coronary artery smooth muscle cells; actives raise or lower the signal;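 also: cell surface tissue factor protein level read by ELISA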
# [6] = read-out: Interferon-gamma inducible Protein 10 (IP10), CXCL10 (gene 3627); assay: BSK_hDFCGF_IP10: BioMAP Diversity Plus: hDFCGF Assay for Interferon-gamma inducible Protein 10 (IP10) Biomarker Activity (AID 2283053); details: primary human foreskin fibroblasts; actives raise or lower the signal
# Summary of the method: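 Cells: human dermal foreskin fibroblasts. Exposure: 24 h post-dosing. Detection: IP-10 ELISA, with values expressed against DMSO controls and fitted in both directions.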
# [7] = read-out: Urokinase-type plasminogen activator receptor (uPAR), PLAUR (gene 5329); assay: BSK_CASM3C_uPAR: BioMAP Diversity Plus: CASM3C Assay for Urokinase-type plasminogen activator receptor (uPAR) Biomarker Activity (AID 2283054); details: primary human coronary artery smooth muscle cells; actives raise or lower the signal;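 also: cell-surface uPAR protein level quantified by ELISA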
# [8] = read-out: Vascular cell adhesion molecule 1 (VCAM1), VCAM1 (gene 7412); assay: BSK_CASM3C_VCAM1: BioMAP Diversity Plus: CASM3C Assay for Vascular cell adhesion molecule 1 (VCAM1) Biomarker Activity (AID 2283055); details: primary human coronary artery smooth muscle cells; actives raise or lower the signal;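 also: VCAM-1 protein level quantified by ELISA on the cells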
# [9] = read-out: Epidermal growth factor receptor (EGFR), EGFR (gene 1956); assay: BSK_hDFCGF_EGFR: BioMAP Diversity Plus: hDFCGF Assay for Epidermal growth factor receptor (EGFR) Biomarker Activity (AID 2283057); details: primary human foreskin fibroblasts; actives raise or lower the signal
# Summary of the method: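 Dosing human primary skin fibroblasts, then measuring surface EGFR by ELISA at 24 h, gives the endpoint; gains and losses relative to DMSO were fitted in both directions.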
# [10] = read-out: Collagen III, COL3A1 (gene 1281); assay: BSK_hDFCGF_CollagenIII: BioMAP Diversity Plus: hDFCGF Assay for Collagen III Biomarker Activity (AID 2283056); details: primary human foreskin fibroblasts; actives raise or lower the signal
# Summary of the method: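 Cells: human foreskin fibroblasts, primary. Dosing followed by 24 h incubation, then ELISA for collagen III. Both increases and decreases scored relative to DMSO.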
structure (smiles),measurement,setting,value
CCOc1nc(F)cc2nc(S(=O)(=O)Nc3c(Cl)cccc3Cl)nn12,outcome,[1],inactive
same,outcome,[2],inactive
same,outcome,[3],inactive
same,outcome,[4],inactive
same,outcome,[5],inactive
same,outcome,[6],inactive
same,outcome,[7],inactive
same,outcome,[8],inactive
same,outcome,[9],inactive
CC(C)N1C(=O)N(c2ccccc2)CSC1=NC(C)(C)C,outcome,[1],inactive
same,outcome,[2],inactive
same,outcome,[3],inactive
same,AC50,[4],27.3 µM (active)
same,outcome,[5],inactive
same,AC50,[6],15.7 µM (active)
same,outcome,[7],inactive
same,outcome,[8],inactive
same,AC50,[10],26.7 µM (active)
same,outcome,[9],inactive
CCOP(=O)(OCC)Oc1nc(Cl)c(Cl)cc1Cl,outcome,[1],inactive
same,outcome,[2],inactive
same,outcome,[3],inactive
same,AC50,[4],0.297 µM (active)
same,outcome,[5],inactive
same,AC50,[6],20 µM (active)
same,outcome,[7],inactive
same,outcome,[8],inactive
same,AC50,[10],3.97 µM (active)
Cn1c(-c2ccccc2)cc(-c2ccccc2)[n+]1C,outcome,[1],inactive
same,outcome,[2],inactive
same,outcome,[3],inactive
same,outcome,[4],inactive
same,outcome,[5],inactive
same,outcome,[6],inactive
same,outcome,[7],inactive
same,outcome,[8],inactive
same,AC50,[10],10.1 µM (active)
same,outcome,[9],inactive
Nc1c(Cl)c(Cl)nc(C(=O)O)c1Cl,outcome,[1],inactive
same,outcome,[2],inactive
same,outcome,[3],inactive
same,outcome,[4],inactive
same,outcome,[5],inactive
same,outcome,[6],inactive
same,outcome,[7],inactive
same,outcome,[8],inactive
same,outcome,[10],inactive
CS(=O)(=O)c1cc(C(F)(F)F)ccc1C(=O)c1cnoc1C1CC1,outcome,[1],inactive
same,outcome,[2],inactive
same,outcome,[3],inactive
same,outcome,[4],inactive
same,outcome,[5],inactive
same,outcome,[6],inactive
same,outcome,[7],inactive
same,outcome,[8],inactive
same,outcome,[9],inactive
Cc1c(COC(=O)[C@@H]2[C@H](/C=C(\Cl)C(F)(F)F)C2(C)C)cccc1-c1ccccc1,outcome,[1],inactive
same,outcome,[2],inactive
same,outcome,[3],inactive
same,AC50,[4],18.1 µM (active)
same,outcome,[5],inactive
same,outcome,[6],inactive
same,outcome,[7],inactive
same,outcome,[8],inactive
same,outcome,[10],inactive
same,outcome,[9],inactive
CCCCOCN(C(=O)CCl)c1c(CC)cccc1CC,outcome,[1],inactive
same,outcome,[2],inactive
same,AC50,[3],31.4 µM (active)
same,AC50,[4],5.46 µM (active)
same,outcome,[5],inactive
same,AC50,[6],24.6 µM (active)
same,AC50,[7],29.3 µM (active)
same,AC50,[8],24.2 µM (active)
same,AC50,[10],12.2 µM (active)
same,AC50,[9],33.3 µM (active)
Nc1c(Cl)c(F)nc(OCC(=O)O)c1Cl,outcome,[1],inactive
same,outcome,[2],inactive
same,outcome,[3],inactive
same,outcome,[4],inactive
same,outcome,[5],inactive
same,outcome,[6],inactive
same,outcome,[7],inactive
same,outcome,[8],inactive
same,outcome,[9],inactive
CC1(C)CON(Cc2ccccc2Cl)C1=O,outcome,[1],inactive
same,outcome,[2],inactive
same,outcome,[3],inactive
same,outcome,[4],inactive
same,outcome,[5],inactive
same,outcome,[6],inactive
same,outcome,[7],inactive
same,outcome,[8],inactive
same,outcome,[9],inactive
N#Cc1c(Cl)cccc1Cl,outcome,[1],inactive
same,outcome,[2],inactive
same,outcome,[3],inactive
same,outcome,[4],inactive
same,outcome,[5],inactive
same,outcome,[6],inactive
same,outcome,[7],inactive
same,outcome,[8],inactive
same,outcome,[10],inactive
same,outcome,[9],inactive
Cc1cc(C)nc(Nc2ccccc2)n1,outcome,[1],inactive
same,outcome,[2],inactive
same,outcome,[3],inactive
same,outcome,[4],inactive
same,outcome,[5],inactive
same,outcome,[6],inactive
same,outcome,[7],inactive
same,outcome,[8],inactive
same,outcome,[9],inactive
CCCN(CC)CC1COC2(CCC(C(C)(C)C)CC2)O1 (stereo not drawn),outcome,[1],inactive
same,outcome,[2],inactive
same,outcome,[3],inactive
same,outcome,[4],inactive
same,outcome,[5],inactive
same,AC50,[6],1.98 µM (active)
same,outcome,[7],inactive
same,outcome,[8],inactive
same,AC50,[10],1.25 µM (active)
same,outcome,[9],inactive
CC1(C)CCC(=Cc2ccc(Cl)cc2)C1(O)Cn1cncn1 (stereo not drawn),outcome,[1],inactive
same,outcome,[2],inactive
same,outcome,[3],inactive
same,outcome,[4],inactive
same,outcome,[5],inactive
same,outcome,[6],inactive
same,outcome,[7],inactive
same,outcome,[8],inactive
same,outcome,[9],inactive
CC(C)NC(=O)N1CC(=O)N(c2cc(Cl)cc(Cl)c2)C1=O,outcome,[1],inactive
same,outcome,[2],inactive
same,outcome,[3],inactive
same,outcome,[4],inactive
same,outcome,[5],inactive
same,outcome,[6],inactive
same,outcome,[7],inactive
same,outcome,[8],inactive
same,outcome,[9],inactive
CNC(=O)Oc1cccc2ccccc12,outcome,[1],inactive
same,outcome,[2],inactive
same,outcome,[3],inactive
same,outcome,[4],inactive
same,outcome,[5],inactive
same,outcome,[6],inactive
same,outcome,[7],inactive
same,outcome,[8],inactive
same,outcome,[9],inactive
CC(C)=CC1C(C(=O)OCc2coc(Cc3ccccc3)c2)C1(C)C (stereo not drawn),outcome,[1],inactive
same,outcome,[2],inactive
same,outcome,[3],inactive
same,AC50,[4],20 µM (active)
same,outcome,[5],inactive
same,AC50,[6],3.97 µM (active)
same,outcome,[7],inactive
same,outcome,[8],inactive
same,outcome,[9],inactive
CCCCC(O)(Cn1cncn1)c1ccc(Cl)cc1Cl (stereo not drawn),outcome,[1],inactive
same,outcome,[2],inactive
same,outcome,[3],inactive
same,outcome,[4],inactive
same,outcome,[5],inactive
same,AC50,[6],32.9 µM (active)
same,outcome,[7],inactive
same,outcome,[8],inactive
same,outcome,[9],inactive
CCN(CC)c1nc(C)cc(OP(=S)(OC)OC)n1,outcome,[1],inactive
same,outcome,[2],inactive
same,outcome,[3],inactive
same,AC50,[4],20 µM (active)
same,outcome,[5],inactive
same,AC50,[6],20 µM (active)
same,outcome,[7],inactive
same,outcome,[8],inactive
same,outcome,[9],inactive
CCOc1cc(C(C)(C)C)ccc1C1COC(c2c(F)cccc2F)=N1 (stereo not drawn),outcome,[1],inactive
same,outcome,[2],inactive
same,AC50,[3],25 µM (active)
same,AC50,[4],22.8 µM (active)
same,outcome,[5],inactive
same,AC50,[6],20 µM (active)
same,AC50,[7],5.08 µM (active)
same,outcome,[8],inactive
same,AC50,[9],11.8 µM (active)
CC(C)N1C(=O)c2ccccc2NS1(=O)=O,outcome,[1],inactive
same,outcome,[2],inactive
same,outcome,[3],inactive
same,outcome,[4],inactive
same,outcome,[5],inactive
same,AC50,[6],13.4 µM (active)
same,outcome,[7],inactive
same,outcome,[8],inactive
same,AC50,[10],0.144 µM (active)
same,outcome,[9],inactive
O=P(O)(O)CCCl,outcome,[1],inactive
same,outcome,[2],inactive
same,outcome,[3],inactive
same,outcome,[4],inactive
same,outcome,[5],inactive
same,outcome,[6],inactive
same,outcome,[7],inactive
same,outcome,[8],inactive
same,outcome,[10],inactive
O=C1C2CC=CCC2C(=O)N1SC(Cl)(Cl)Cl (stereo not drawn),AC50,[1],34.9 µM (active)
same,AC50,[2],35 µM (active)
same,AC50,[3],29.5 µM (active)
same,AC50,[4],4.74 µM (active)
same,outcome,[5],inactive
same,AC50,[6],6.95 µM (active)
same,AC50,[7],32.2 µM (active)
same,AC50,[8],22.5 µM (active)
same,AC50,[10],6.44 µM (active)
same,AC50,[9],5.78 µM (active)
Cc1cnc(C2=NC(C)(C(C)C)C(=O)N2)c(C(=O)O)c1 (stereo not drawn),outcome,[1],inactive
same,outcome,[2],inactive
same,outcome,[3],inactive
same,outcome,[4],inactive
same,outcome,[5],inactive
same,outcome,[6],inactive
same,outcome,[7],inactive
same,outcome,[8],inactive
same,outcome,[9],inactive
CCN(CC)C(=O)C(C)Oc1cccc2ccccc12 (stereo not drawn),outcome,[1],inactive
same,outcome,[2],inactive
same,outcome,[3],inactive
same,AC50,[4],0.148 µM (active)
same,outcome,[5],inactive
same,AC50,[6],3.97 µM (active)
same,outcome,[7],inactive
same,outcome,[8],inactive
same,outcome,[9],inactive
CC1(C)C(C=C(Cl)Cl)C1C(=O)OC(C#N)c1cccc(Oc2ccccc2)c1 (stereo not drawn),outcome,[1],inactive
same,outcome,[2],inactive
same,outcome,[3],inactive
same,outcome,[4],inactive
same,outcome,[5],inactive
same,outcome,[6],inactive
same,outcome,[7],inactive
same,outcome,[8],inactive
same,outcome,[9],inactive
CC1(C)C(C(=O)OC(C#N)c2cccc(Oc3ccccc3)c2)C1(C)C (stereo not drawn),outcome,[1],inactive
same,outcome,[2],inactive
same,outcome,[3],inactive
same,AC50,[4],16 µM (active)
same,outcome,[5],inactive
same,outcome,[6],inactive
same,outcome,[7],inactive
same,outcome,[8],inactive
same,outcome,[10],inactive
Nc1cnn(-c2ccccc2)c(=O)c1Cl,outcome,[1],inactive
same,outcome,[2],inactive
same,outcome,[3],inactive
same,outcome,[4],inactive
same,outcome,[5],inactive
same,outcome,[6],inactive
same,outcome,[7],inactive
same,outcome,[8],inactive
same,outcome,[10],inactive
same,outcome,[9],inactive
COc1cc(Cl)c(OC)cc1Cl,outcome,[1],inactive
same,outcome,[2],inactive
same,outcome,[3],inactive
same,outcome,[4],inactive
same,outcome,[5],inactive
same,outcome,[6],inactive
same,outcome,[7],inactive
same,outcome,[8],inactive
same,outcome,[10],inactive
same,outcome,[9],inactive
COCc1cnc(C2=NC(C)(C(C)C)C(=O)N2)c(C(=O)O)c1 (stereo not drawn),outcome,[1],inactive
same,outcome,[2],inactive
same,outcome,[3],inactive
same,outcome,[4],inactive
same,outcome,[5],inactive
same,outcome,[6],inactive
same,outcome,[7],inactive
same,outcome,[8],inactive
same,outcome,[9],inactive
CO/N=C(/C1=NOCCO1)c1ccccc1Oc1ncnc(Oc2ccccc2Cl)c1F,outcome,[1],inactive
same,outcome,[2],inactive
same,outcome,[3],inactive
same,outcome,[4],inactive
same,outcome,[5],inactive
same,outcome,[6],inactive
same,outcome,[7],inactive
same,outcome,[8],inactive
same,outcome,[9],inactive
O=C(O)c1c(Cl)ccc2cc(Cl)cnc12,outcome,[1],inactive
same,outcome,[2],inactive
same,outcome,[3],inactive
same,outcome,[4],inactive
same,outcome,[5],inactive
same,outcome,[6],inactive
same,outcome,[7],inactive
same,outcome,[8],inactive
same,outcome,[10],inactive
same,outcome,[9],inactive
COCC(C)N(C(=O)CCl)c1c(C)csc1C (stereo not drawn),outcome,[1],inactive
same,outcome,[2],inactive
same,outcome,[3],inactive
same,outcome,[4],inactive
same,outcome,[5],inactive
same,outcome,[6],inactive
same,outcome,[7],inactive
same,outcome,[8],inactive
same,outcome,[9],inactive
CCC(C)n1c(=O)[nH]c(C)c(Br)c1=O (stereo not drawn),outcome,[1],inactive
same,outcome,[2],inactive
same,outcome,[3],inactive
same,outcome,[4],inactive
same,outcome,[5],inactive
same,outcome,[6],inactive
same,outcome,[7],inactive
same,outcome,[8],inactive
same,outcome,[10],inactive
same,outcome,[9],inactive
